The values that follow come from PubChem BioAssay (EPA / NIEHS).

The AC50 is the concentration at which the activity in the assay is half-maximal.

Results filed as inconclusive are left out. The source made the active and inactive calls. How the source made its calls: active means hit-call score of the fitted dose curve at least 0.9, where 1 is the maximum; inconclusive means response in the unintended direction; inactive means score below 0.9.

The assay can be described thus: ACEA_AR_antagonist_AUC_viability: ACEA Biosciences xCELLigence Real-Time Cell Analysis on Androgen Receptor Antagonism for Viability (AID 2283776).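 Further: area under impedance growth curve at 80 h after dosing as viability; hits lower the growth signal relative to DMSO meaning cytotoxicity.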 Here is the method:
ACEA_AR_antagonist is a cell-based, single-readout assay that uses 22Rv1, a human prostate cancer cell line, with measurements taken at 80 hours after chemical dosing in a 384-well plate, although TO5 and TO6 (mc0.srcf) used a 96-well plate. Differences in plate size can be ignored given data normalization.ACEA_AR_80hr is one of two assay component(s) measured or calculated from the […] assay. It is designed to make measurements of real-time cell-growth kinetics, a form of growth reporter, as detected with electrical impedance signals by Real-Time Cell Electrode Sensor (RT-CES) technology.Data from the assay component ACEA_AR_antagonist_AUC_viability was analyzed in the positive analysis fitting direction relative to DMSO as the negative control and baseline of activity. Using a type of growth reporter, loss-of-signal activity can be used to understand changes in the viability. Furthermore, this assay endpoint can be referred to as a secondary readout, because this assay has produced multiple assay endpoints where this one serves a viability function. To generalize the intended target to other relatable targets, this assay endpoint is annotated to the cell cycle intended target family, where the subfamily is cytotoxicity.
The xCELLigence system Multi-E-Plate stations were used to measure the time-dependent response to chemicals. Each compound was tested in an eight-point, 1:4 serial dilution series starting at a maximum final concentration of 100 uM. A maximum starting concentration of 0.5% DMSO was present in the 100 uM chemical samples and was diluted along with the test article dilution series. The screen was performed in biological duplicate using two separate, 96-well, E-Plates 96 for each dilution series (n = 2). Positive controls (MG132 and testosterone) and a negative control (assay media) were tested in quadruplicate on each testing plate. Then, 0.5% and 0.125% DMSO were tested in duplicates in each plate to serve as solvent controls for the 2 highest concentrations of testing compounds: 100 uM and 25 uM. Reference compounds were tested with 8 concentrations with 1:5 serial dilutions. All screening was carried out by ACEA Biosciences, Inc. (San Diego, CA). 22Rv1 cells purchased from ATCC were maintained in media supplemented with 10% fetal bovine serum (FBS). Before screening, 22Rv1 cells were preconditioned in assay medium. Cells were then detached and seeded in E-Plates 96 in assay medium. After overnight monitoring of growth once every hour, compounds were added to […] cells and remained in the medium until the end of the experiment. Cellular responses were then recorded once every 5 min for the first 5 h, and once every hour for an additional 100 h.
With `[Cl-].[Cl-].[Hg+2]`, the half-maximal activity concentration (AC50) was 5.66 µM (active).
On to `c1ccc2c(c1)-c1cccc3cccc-2c13`, for which the AC50 was 8.92 µM (active).
As to `CCOC(=O)[C@]1(c2ccccc2)Oc2ccccc2[C@@H]1N`, the AC50 is 65 µM (active).
On to `CC(C)(C)C(O)(CCc1ccc(Cl)cc1)Cn1cncn1` (stereo not given), for which the half-maximal activity concentration (AC50) was 58.9 µM (active).
For `Nc1cc(Cl)cc(C(=O)O)c1Cl`, the result was inactive.
In the case of `Clc1ccc(C(c2ccc(Cl)cc2)C(Cl)(Cl)Cl)cc1`, the call was inactive.
For `CN(C)c1ccc(C(=O)c2ccc(N(C)C)cc2)cc1`, the AC50 is 9.62 µM (active).
With `CCCCCCCCOC(=O)c1ccc(C(=O)OCCCCCCCC)c(C(=O)OCCCCCCCC)c1`, the compound was classed as inactive.
Consider `CC(C)(C)OOC(=O)c1ccccc1`, for which the compound was called inactive.
For `N#CC(Br)(Br)C(N)=O`, the result was inactive.
With `Nc1ccc(Oc2ccc(N)cc2)cc1`, the compound was called inactive.
Same read-out and setting: then `Clc1ccc(Cl)c(Cl)c1`, with “inactive”.
On to `O=C(O)C1C2CCC(O2)C1C(=O)O` (stereo not given), for which the AC50 was 35.4 µM (active).
`CCCCCOC(=O)c1ccccc1C(=O)OCCCCC`: the concentration at half-maximal activity (AC50) was 67.9 µM (active).
Turning to `N#CC(Br)Br`, the call was inactive.
Consider `O=C(Oc1ccc(Br)cc1)N1CCN2CCC1CC2`, for which the call was inactive.
For `Clc1ccccc1Cl`, the result was inactive.
Turning to `Brc1ccc(Oc2ccccc2)cc1`, the compound was called inactive.
Consider `c1ccc(N=Nc2ccccc2)cc1`, for which the result was inactive.
For `C=CCc1ccc2c(c1)OCO2`, the call was inactive.
In the case of `CCCCOC(=O)c1ccccc1C(=O)OCc1ccccc1`, the AC50 is 24.7 µM (active).
Consider `CCNS(=O)(=O)C(F)(F)C(F)(F)C(F)(F)C(F)(F)C(F)(F)C(F)(F)C(F)(F)C(F)(F)F`, for which the result was inactive.
Consider `Cc1ccc(N)c(N)c1`, for which the AC50 was 50 µM (active).
Consider `Cc1ccc(N=C=O)cc1N=C=O`, for which the AC50 is 24 µM (active).
On to `[O-][Cl+]O`, for which the outcome was inactive.
Consider `OCCCBr`, for which the result was inactive.
Turning to `C[C@]12C=CC3=C4CCC(=O)C=C4CC[C@H]3[C@@H]1CC[C@@H]2O`, the outcome was inactive.
As to `O=[N+]([O-])c1ccc(Oc2ccc(Cl)cc2Cl)cc1`, the half-maximal activity concentration (AC50) is 31.2 µM (active).
`CCCCC(CC)COC(=O)c1ccc(C(=O)OCC(CC)CCCC)c(C(=O)OCC(CC)CCCC)c1` (stereo not given): the compound was called inactive.
In the case of `Cc1ccc(N)cc1`, the result was inactive.
As to `O=C(N[C@H](c1ccccc1)[C@@H]1CN2CCC1CC2)c1c(Cl)ccc(C(F)(F)F)c1Cl`, the AC50 was 55.8 µM (active).
Turning to `CO[C@@H]1[C@H](OC(=O)NC(=O)CCl)CC[C@]2(CO2)[C@H]1[C@@]1(C)O[C@@H]1CC=C(C)C`, the AC50 was 3.27 µM (active).
Still for that read-out and setting: then `ClC1=C(Cl)C2(Cl)C3C(Cl)C=CC3C1(Cl)C2(Cl)Cl` (stereo not given), with 22 µM (active); and `Nc1ccc([N+](=O)[O-])cc1`, with 16.8 µM (active).
For the compound `c1ccc2c(c1)oc1ccccc12`, the result was inactive.
As to `COC(=O)Nc1nc2ccccc2[nH]1`, the AC50 is 17 µM (active).
For `Cn1cc(-c2ccccc2)c(=O)c(-c2cccc(C(F)(F)F)c2)c1`, the AC50 is 50 µM (active).
For `CCCCCCCCn1sccc1=O`, the half-maximal activity concentration (AC50) was 18.4 µM (active).
Turning to `O=C1CCCO1`, the call was inactive.
On to `CCC12COCN1COC2`, for which the outcome was inactive.
